bovine MsrA act – activates bovine MsrA enzyme; purified bovine MsrA, absorbance read-out; activation, % at 10.6 µM; actives 0.3% (n = 360,000); AID 602163; in the data active = activation above about 7.5%
proKLK7 act – activates the human kallikrein-7 zymogen | P49862 | purified proKLK7, EDANS-DABCYL substrate fluorescence; 100% is mature enzyme control, 0% vehicle | activation, % at 7 µM | actives 0.9% (n = 370,000) | AID 652039;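 active = activation above the mean of all tested compounds plus 3 SD, computed per campaign excluding outliers beyond control limits, cut at about 13% in these data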
Target sequence (P49862 whole entry, looked up): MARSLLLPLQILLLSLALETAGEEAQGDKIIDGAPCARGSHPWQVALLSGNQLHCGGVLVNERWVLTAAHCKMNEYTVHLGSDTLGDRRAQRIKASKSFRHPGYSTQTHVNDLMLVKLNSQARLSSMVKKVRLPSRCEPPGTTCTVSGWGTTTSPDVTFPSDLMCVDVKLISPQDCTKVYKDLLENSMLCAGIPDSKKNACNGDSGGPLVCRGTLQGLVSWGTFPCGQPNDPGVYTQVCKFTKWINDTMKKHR
SMARCA2 activ – SMARCA2 function activation, primary screen; actives 1% (n = 370,000); AID 652017; MG213 cells, MMTV-luciferase reporter, dexamethasone, overnight; activation, % at 9.1 µM; in the data active = activation above about 7.8%
MsrA inh – inhibits bovine methionine sulfoxide reductase A. AID 651718. actives 0.75% (n = 360,000). purified bovine MsrA, absorbance read-out. inhibition, % at 15.5 µM; in the data active = inhibition above about 4.5%
MsrA activ conf – confirmation of bovine methionine sulfoxide reductase A activators. shares compounds with bovine MsrA act. purified bovine MsrA, absorbance read-out. activation, % at 10.6 µM. actives 12% (n = 1,000). AID 602270; in the data active = activation above about 4%;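 note: enzyme coupled to thioredoxin and thioredoxin reductase with NADPH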
Numbers stand for hits; - = inactive; . = no result shown. The list is not random: actives were taken first. Their share in the collection is about 2.8%.

SMILES	bovine MsrA act	proKLK7 act	SMARCA2 activ	MsrA inh	MsrA activ conf
O=C(NCSc1ccnc(SCNC(=O)c2ccc(F)cc2)n1)c1ccc(F)cc1	8.5	-	-	-	-
COc1ccc(-c2csc(NC(=O)C3=COCCO3)n2)cc1OC	11	-	-	-	-
COc1ccc(NC(=O)COC(=O)Cc2coc3cc(OC)ccc23)c(OC)c1	8.0	-	-	-	-
COc1ccc(C(C)(O)c2nc(-c3ccoc3)cs2)cc1 (configuration not stated)	-	-	-	-	.
CCOC(=O)CC[C@@H]1CC[C@]2(CCCN(S(=O)(=O)C3CCCCC3)C2)O1	.	-	-	.	.
COCCCNC(=O)c1ccc(Cn2c(=O)c3ccccc3n(Cc3ccc(C(C)C)cc3)c2=O)cc1	.	-	-	.	.
CC(=O)C1=C(C)N(Cc2ccc(F)cc2)C(=S)NC1c1cccc(Br)c1 (configuration not stated)	.	-	-	-	.
Cc1ccc(NC(=O)C(C)c2ccc([N+](=O)[O-])cc2)cc1Cl (configuration not stated)	20	-	-	-	-
CC(=O)N1N=C(c2ccc(C)cc2)CC1c1ccc2c(c1)OCO2 (configuration not stated)	8.0	-	-	-	-
COc1ccc(/C=N\NC(=O)c2cc3c(ccc4ccccc43)o2)cc1O	-	-	-	-	.
CCCCCNC(=O)C(c1ccc(-c2ccccc2)cc1)n1c(=O)c(-c2cc3ccccc3[nH]2)nc2ccccc21 (configuration not stated)	.	-	-	-	.
CC1CN(C(=O)c2cccc(S(=O)(=O)N3CCN(c4ccccc4)CC3)c2)CC(C)O1 (configuration not stated)	9.1	-	-	-	-
O=C(NCCN1CCOCC1)c1ccccc1Cl	17	-	-	-	-
COCCNC(=O)C1(C)CCCN(Cc2ccc(OC)cc2)C1 (configuration not stated)	-	.	.	.	.
O=C(NCc1ccccc1)C1c2ccccc2OCC(=O)N1Cc1ccc2c(c1)OCO2 (configuration not stated)	-	-	-	-	.
Nc1ccccc1SC(CC(=O)c1ccccc1)c1ccccc1 (configuration not stated)	7.9	.	.	.	-
S=c1nc(-c2ccco2)[nH][nH]1	8.2	-	-	-	-
C[C@H](CO)N1C[C@H](C)[C@H](CN(C)C(=O)Nc2cccc(F)c2)Oc2cc(Br)ccc2S1(=O)=O	.	-	-	-	.
COc1ccccc1OC(=O)c1ccc2nsnc2c1	16	-	-	-	-
Cc1cc(N2CCNC[C@@H]2C)ccc1N1C[C@@H](C)O[C@@H](C)C1	.	-	-	-	.
N#Cc1ccc(/C=C2\CC3(OC(=O)c4ccc(F)cc4)CCCN2C3)cc1 (configuration not stated)	.	-	-	.	.
CCOc1ccc2[nH]c(C(=O)N/N=C/c3ccc(OC)cc3)cc2c1	-	-	-	-	.
CN(C)CCCn1c2c(c(SCC(=O)Nc3cccc4ccccc34)nc1=O)CCCC2	11	-	-	-	-
O=C(NC1(C(F)(F)F)N=C2SCCN2C1=O)C1CCCCC1 (configuration not stated)	7.8	-	-	-	-
O=C(CNC(=O)c1ccco1)N/N=C/c1ccc(O)cc1O	-	-	-	-	.
SMILES	bovine MsrA act	proKLK7 act	SMARCA2 activ	MsrA inh	MsrA activ conf
COc1ccc(NC(=O)NC(C)c2ccccc2)cc1 (configuration not stated)	17	-	-	-	-
COc1ccc(Cn2c(NC(=O)c3ccccc3)nc(Cc3ccccc3)c2-c2ccccc2)c(OC)c1	.	-	-	.	.
O=C(Nc1cccc(C(=O)N2CCOCC2)c1)C1CCCCC1	-	-	-	-	.
C[C@H](CO)N1C[C@H](C)[C@@H](CN(C)S(=O)(=O)c2ccc(C#N)cc2)OCc2cn(nn2)CCCC1=O	-	-	-	-	.
CC(=O)NC(Cc1ccccc1C)C(=O)NC1CCN(c2nnnn2-c2ccccc2)CC1 (configuration not stated)	12	-	-	-	-
CC(C(=O)NC1CCCC1)n1c(-c2ccccn2)nc2ccccc21 (configuration not stated)	.	-	-	-	.
COc1cccc(N2[C@@H](CC(C)=O)c3ccc(/C=C/C(C)=O)cc3S2(=O)=O)c1	-	-	-	-	.
O=C(NC(=O)c1cccc(F)c1)OC[C@@H]1CCCN2CCCC[C@H]12	8.8	-	-	-	-
C=C1CCC[C@]2(C)C[C@H]3OC(=O)C(CN(C)CC(OC)OC)[C@H]3CC12 (some centres not stated)	8.7	-	-	-	-
Cc1cc(NC(=O)CCCC(=O)NCc2cccs2)no1	7.9	-	-	-	-
O=C(c1ccccc1)N1CCN(C(=O)c2cc3ccccc3o2)CC1	7.7	-	-	-	-
COc1ccccc1C(=O)NCCC(=O)NCCCSc1ccccc1	9.8	-	-	-	-
CC(C)CCNC(=O)c1cc(-c2cccs2)nc2ccccc12	-	-	-	-	.

From PubChem
